Test results from ChEMBL document CHEMBL1961873, “Compounds: GSK PKIS; Assays: Nanosyn kinase panel” (2012).

Each compound was assayed against ALK tyrosine kinase receptor (Homo sapiens) (UniProt Q9UM73). Conditions: at 1 µM.
Sequence of ALK tyrosine kinase receptor (Homo sapiens) (Q9UM73 19-1620 limits assumed): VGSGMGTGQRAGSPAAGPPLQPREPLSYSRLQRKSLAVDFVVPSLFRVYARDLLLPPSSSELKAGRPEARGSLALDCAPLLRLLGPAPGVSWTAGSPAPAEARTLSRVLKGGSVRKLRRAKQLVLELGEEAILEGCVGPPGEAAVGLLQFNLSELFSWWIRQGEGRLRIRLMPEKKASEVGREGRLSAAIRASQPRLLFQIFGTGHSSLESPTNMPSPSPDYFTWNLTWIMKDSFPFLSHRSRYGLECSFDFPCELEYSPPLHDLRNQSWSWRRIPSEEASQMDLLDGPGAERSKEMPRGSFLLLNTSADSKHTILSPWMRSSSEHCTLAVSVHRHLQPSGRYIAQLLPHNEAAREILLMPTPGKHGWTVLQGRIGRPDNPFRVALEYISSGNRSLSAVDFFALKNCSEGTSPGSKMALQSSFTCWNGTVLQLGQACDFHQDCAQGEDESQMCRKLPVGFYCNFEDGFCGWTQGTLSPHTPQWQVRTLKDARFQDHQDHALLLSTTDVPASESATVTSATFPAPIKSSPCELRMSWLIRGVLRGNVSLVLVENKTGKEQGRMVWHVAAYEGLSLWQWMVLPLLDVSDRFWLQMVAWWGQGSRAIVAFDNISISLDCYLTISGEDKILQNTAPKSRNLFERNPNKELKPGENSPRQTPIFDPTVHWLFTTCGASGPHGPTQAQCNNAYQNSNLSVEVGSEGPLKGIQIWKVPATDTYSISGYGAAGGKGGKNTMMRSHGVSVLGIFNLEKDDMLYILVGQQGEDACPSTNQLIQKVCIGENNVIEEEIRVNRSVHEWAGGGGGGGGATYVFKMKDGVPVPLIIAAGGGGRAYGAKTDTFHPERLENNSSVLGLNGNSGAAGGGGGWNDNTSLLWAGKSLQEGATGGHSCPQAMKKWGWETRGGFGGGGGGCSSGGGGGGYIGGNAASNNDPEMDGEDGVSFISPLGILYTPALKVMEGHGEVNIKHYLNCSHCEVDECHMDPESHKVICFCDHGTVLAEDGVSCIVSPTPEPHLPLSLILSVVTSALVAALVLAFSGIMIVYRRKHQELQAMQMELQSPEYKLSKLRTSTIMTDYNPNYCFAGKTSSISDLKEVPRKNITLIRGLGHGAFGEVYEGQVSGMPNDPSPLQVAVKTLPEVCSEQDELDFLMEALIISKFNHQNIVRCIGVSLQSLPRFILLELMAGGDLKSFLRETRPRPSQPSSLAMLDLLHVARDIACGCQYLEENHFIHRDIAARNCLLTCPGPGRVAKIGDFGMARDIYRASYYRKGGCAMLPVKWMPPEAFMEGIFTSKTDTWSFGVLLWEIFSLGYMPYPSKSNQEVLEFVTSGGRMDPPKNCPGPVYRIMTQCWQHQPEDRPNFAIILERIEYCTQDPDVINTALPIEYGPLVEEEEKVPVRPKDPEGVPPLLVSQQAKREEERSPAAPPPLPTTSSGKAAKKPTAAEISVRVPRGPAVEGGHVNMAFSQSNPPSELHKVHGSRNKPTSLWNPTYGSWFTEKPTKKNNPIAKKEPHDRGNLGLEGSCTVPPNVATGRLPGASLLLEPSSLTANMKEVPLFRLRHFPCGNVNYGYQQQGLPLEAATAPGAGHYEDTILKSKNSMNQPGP

| Structure (SMILES) | inhibition [%] |
| --- | --- |
| Nc1ccc(C#Cc2cncnc2Nc2ccc(OCc3cccc(F)c3)c(Cl)c2)cc1 | 3.34 |
| O=S(=O)(CCOCc1ccc(-c2ccc3ncnc(Nc4ccc(OCc5cccc(F)c5)c(Cl)c4)c3c2)o1)c1ccccc1 | 3.74 |
| Nc1nccc(C#Cc2cncnc2Nc2ccc(OCc3cccc(F)c3)c(Cl)c2)n1 | 6.28 |
| ON=C1CCc2cc(-c3nc(C4CCNCC4)[nH]c3-c3ccncc3)ccc21 | 4.92 |
| Cc1cc(O)cc(C)c1/C=C/c1cncc(C(=O)N(C)C)c1 | 3.57 |
| CCn1c(-c2nonc2N)nc2c(C#CC(C)(C)O)nc(OCCNC)cc21 | 3.58 |
| Cc1cc(-c2ccccn2)cc(C)c1/C=C/c1cncc(-c2nn[nH]n2)c1 | 5.05 |
| NS(=O)(=O)c1ccc(-c2cc3ccncc3cc2OCc2ccccc2)cc1 | 15.5 |
| CS(=O)(=O)Nc1cccc(-c2ccc3c(NC(=O)C4CC4)n[nH]c3c2)c1 | 1.09 |
| O=C(Nc1ccc(Oc2ccc3[nH]c(NC(=O)c4ccco4)nc3c2)cc1)Nc1cc(C(F)(F)F)ccc1F | 7.58 |
| COc1ccc2ncnc(Nc3ccc(OCc4ccccc4)cc3)c2c1 | 0.87 |
| COC(=O)c1cncc(/C=C/c2c(C)cc(O)cc2C)c1 | 4.4 |
| Cc1ccc(C(=O)NC2CC2)cc1-c1ccc2[nH]ncc2c1 | -1.66 |
| COc1cc2ncnc(Nc3ccc4c(cnn4Cc4ccccc4)c3)c2cc1OC | 3.06 |
| Cc1ccc2c(c1)/C(=N/Nc1ccc(S(N)(=O)=O)cc1)C(=O)N2 | 2.77 |
| CN(C)CCCn1c(-c2nonc2N)nc2cnccc21 | 4.63 |
| CCCN1CCCC(c2ccc(Nc3nc(Nc4cc(F)ccc4C(N)=O)c4cc[nH]c4n3)c(OC)c2)C1 (stereo unspecified) | 86.3 |

| Structure (SMILES) | inhibition [%] |
| --- | --- |
| Cc1ccc(NC(=O)CC2CC2)cc1-c1ccc(C(=O)NCC2CC2)cc1 | 3.58 |
| Cc1ccc(Nc2ccnc(Nc3cccc(C(N)=O)c3)n2)cc1O | 10.9 |
| CN(c1ccc(NC(=O)Nc2ccc(OC(F)(F)F)cc2)cc1)c1ccnc(Nc2cccc(S(N)(=O)=O)c2)n1 | 4.22 |
| CS(=O)(=O)CCNCc1nc(-c2ccc3ncnc(Nc4ccc(OCc5cccc(C(F)(F)F)c5)cc4)c3c2)cs1 | 6.49 |
| Cc1nc(-c2ccccc2)n2nc(NCCCN3CCOCC3)ncc12 | 4.11 |
| CN(C)C(=O)O[C@H]1CN[C@H](C#Cc2cc3ncnc(Nc4ccc(OCc5cccc(F)c5)c(Cl)c4)c3s2)C1 | 5.03 |
| NC(=O)c1sc(-n2cnc3ccccc32)cc1OCc1ccccc1Br | 6.94 |
| COc1cc(/C=N/Nc2ncnc3c2cnn3C(C)C)ccc1O | 4.12 |
| Cc1ccc2c(-c3ccnc(Nc4cccc(C(F)(F)F)c4)n3)c(-c3ccccc3)nn2n1 | 3.77 |
| CC(C)c1ccc2c(c1)NC(=O)/C2=N/Nc1ccc(S(N)(=O)=O)cc1 | 2.81 |
| NS(=O)(=O)c1ccc(NC=C2C(=O)Nc3ccc4ncsc4c32)cc1 | 32.2 |
| CN(C)c1cc2c(Nc3ccc4c(cnn4Cc4ccccc4)c3)ncnc2cn1 | 4.13 |
| Oc1cccc(-c2nc(-c3ccccc3)[nH]c2-c2ccncc2)c1 | 4.75 |
| CCn1c(-c2nonc2N)nc2ccc(F)cc21 | 5.27 |
| CN1CCN(C(=O)c2ccc(NC(=O)Nc3ccc(N(C)c4ccnc(Nc5ccc(CS(C)(=O)=O)cc5)n4)cc3)cc2)CC1 | 10.3 |
| Nc1nccc(-c2c(-c3ccc(F)cc3)nn3cc(C(F)(F)F)ccc23)n1 | 5.16 |

What follows are compounds tested against Tyrosine-protein kinase ABL2 (Homo sapiens) (UniProt P42684). Conditions: at 0.1 µM.
Sequence of Tyrosine-protein kinase ABL2 (Homo sapiens) (P42684 whole entry): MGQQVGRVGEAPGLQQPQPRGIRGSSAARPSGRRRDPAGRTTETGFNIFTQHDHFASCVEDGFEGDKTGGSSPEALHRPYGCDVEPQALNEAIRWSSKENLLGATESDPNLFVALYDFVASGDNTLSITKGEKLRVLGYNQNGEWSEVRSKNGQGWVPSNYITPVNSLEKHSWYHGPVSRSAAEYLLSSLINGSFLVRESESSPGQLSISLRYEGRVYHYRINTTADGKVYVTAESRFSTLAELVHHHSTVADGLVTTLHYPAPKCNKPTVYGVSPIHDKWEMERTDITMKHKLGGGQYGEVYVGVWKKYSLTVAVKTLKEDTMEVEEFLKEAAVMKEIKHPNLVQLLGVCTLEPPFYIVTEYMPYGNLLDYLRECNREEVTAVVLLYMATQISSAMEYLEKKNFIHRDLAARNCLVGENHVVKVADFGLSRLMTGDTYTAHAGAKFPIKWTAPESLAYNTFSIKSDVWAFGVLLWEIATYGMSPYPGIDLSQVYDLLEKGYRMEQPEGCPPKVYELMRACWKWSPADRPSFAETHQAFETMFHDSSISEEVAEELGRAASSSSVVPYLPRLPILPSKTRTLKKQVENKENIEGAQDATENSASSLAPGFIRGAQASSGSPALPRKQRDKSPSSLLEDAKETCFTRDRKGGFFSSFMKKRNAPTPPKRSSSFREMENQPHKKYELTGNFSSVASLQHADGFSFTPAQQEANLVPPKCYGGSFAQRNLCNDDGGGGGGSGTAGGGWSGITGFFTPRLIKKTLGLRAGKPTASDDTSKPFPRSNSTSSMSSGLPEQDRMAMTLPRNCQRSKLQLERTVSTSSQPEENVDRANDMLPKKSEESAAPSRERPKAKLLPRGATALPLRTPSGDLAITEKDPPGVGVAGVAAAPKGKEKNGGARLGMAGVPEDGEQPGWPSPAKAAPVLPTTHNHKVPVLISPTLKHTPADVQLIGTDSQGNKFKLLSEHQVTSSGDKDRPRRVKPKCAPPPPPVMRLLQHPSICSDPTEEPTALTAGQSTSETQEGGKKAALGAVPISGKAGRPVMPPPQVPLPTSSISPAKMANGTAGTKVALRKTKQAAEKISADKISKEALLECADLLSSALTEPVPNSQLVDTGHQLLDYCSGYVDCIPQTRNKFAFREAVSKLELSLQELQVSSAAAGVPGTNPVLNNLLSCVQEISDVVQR

| Structure (SMILES) | inhibition [%] |
| --- | --- |
| Nc1ccc(C#Cc2cncnc2Nc2ccc(OCc3cccc(F)c3)c(Cl)c2)cc1 | 3.43 |
| O=S(=O)(CCOCc1ccc(-c2ccc3ncnc(Nc4ccc(OCc5cccc(F)c5)c(Cl)c4)c3c2)o1)c1ccccc1 | 2.62 |
| Nc1nccc(C#Cc2cncnc2Nc2ccc(OCc3cccc(F)c3)c(Cl)c2)n1 | 3.79 |
| ON=C1CCc2cc(-c3nc(C4CCNCC4)[nH]c3-c3ccncc3)ccc21 | 2.12 |
| Cc1cc(O)cc(C)c1/C=C/c1cncc(C(=O)N(C)C)c1 | 4.85 |
| CCn1c(-c2nonc2N)nc2c(C#CC(C)(C)O)nc(OCCNC)cc21 | 1.91 |
| Cc1cc(-c2ccccn2)cc(C)c1/C=C/c1cncc(-c2nn[nH]n2)c1 | 5.89 |
| NS(=O)(=O)c1ccc(-c2cc3ccncc3cc2OCc2ccccc2)cc1 | 3.51 |
| CS(=O)(=O)Nc1cccc(-c2ccc3c(NC(=O)C4CC4)n[nH]c3c2)c1 | 2.46 |
| O=C(Nc1ccc(Oc2ccc3[nH]c(NC(=O)c4ccco4)nc3c2)cc1)Nc1cc(C(F)(F)F)ccc1F | 35.6 |
| COc1ccc2ncnc(Nc3ccc(OCc4ccccc4)cc3)c2c1 | 2.72 |
| COC(=O)c1cncc(/C=C/c2c(C)cc(O)cc2C)c1 | 12.5 |
| Cc1ccc(C(=O)NC2CC2)cc1-c1ccc2[nH]ncc2c1 | -1.18 |
| COc1cc2ncnc(Nc3ccc4c(cnn4Cc4ccccc4)c3)c2cc1OC | 0.85 |
| Cc1ccc2c(c1)/C(=N/Nc1ccc(S(N)(=O)=O)cc1)C(=O)N2 | 3.63 |
| CN(C)CCCn1c(-c2nonc2N)nc2cnccc21 | 3.56 |
| CCCN1CCCC(c2ccc(Nc3nc(Nc4cc(F)ccc4C(N)=O)c4cc[nH]c4n3)c(OC)c2)C1 (stereo unspecified) | 2.38 |

| Structure (SMILES) | inhibition [%] |
| --- | --- |
| Cc1ccc(NC(=O)CC2CC2)cc1-c1ccc(C(=O)NCC2CC2)cc1 | 8.79 |
| Cc1ccc(Nc2ccnc(Nc3cccc(C(N)=O)c3)n2)cc1O | 50.8 |
| CN(c1ccc(NC(=O)Nc2ccc(OC(F)(F)F)cc2)cc1)c1ccnc(Nc2cccc(S(N)(=O)=O)c2)n1 | 20.2 |
| CS(=O)(=O)CCNCc1nc(-c2ccc3ncnc(Nc4ccc(OCc5cccc(C(F)(F)F)c5)cc4)c3c2)cs1 | 1.49 |
| Cc1nc(-c2ccccc2)n2nc(NCCCN3CCOCC3)ncc12 | 2.85 |
| CN(C)C(=O)O[C@H]1CN[C@H](C#Cc2cc3ncnc(Nc4ccc(OCc5cccc(F)c5)c(Cl)c4)c3s2)C1 | 3.49 |
| NC(=O)c1sc(-n2cnc3ccccc32)cc1OCc1ccccc1Br | 4.44 |
| COc1cc(/C=N/Nc2ncnc3c2cnn3C(C)C)ccc1O | 16.7 |
| Cc1ccc2c(-c3ccnc(Nc4cccc(C(F)(F)F)c4)n3)c(-c3ccccc3)nn2n1 | -9.35 |
| CC(C)c1ccc2c(c1)NC(=O)/C2=N/Nc1ccc(S(N)(=O)=O)cc1 | 3.65 |
| NS(=O)(=O)c1ccc(NC=C2C(=O)Nc3ccc4ncsc4c32)cc1 | 5.56 |
| CN(C)c1cc2c(Nc3ccc4c(cnn4Cc4ccccc4)c3)ncnc2cn1 | 1.06 |
| Oc1cccc(-c2nc(-c3ccccc3)[nH]c2-c2ccncc2)c1 | 13.2 |
| CCn1c(-c2nonc2N)nc2ccc(F)cc21 | 3.97 |
| CN1CCN(C(=O)c2ccc(NC(=O)Nc3ccc(N(C)c4ccnc(Nc5ccc(CS(C)(=O)=O)cc5)n4)cc3)cc2)CC1 | 21.9 |
| Nc1nccc(-c2c(-c3ccc(F)cc3)nn3cc(C(F)(F)F)ccc23)n1 | 2.16 |
